# CYP2C19 activ = activators of human cytochrome P450 2C19. P33261. recombinant CYP2C19, luciferin-H EGE luminescence; hits give high values; 0 = fully inhibited enzyme, 1 = untreated enzyme. activation factor at 5 µM. 96,000 tested, under 10 active;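 active means activation factor of at least 2 at 5 µM in the primary screen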;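 further: 0 = wells with 2.5 mM tranylcypromine and 1 = vehicle-only wells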
# Target sequence (P33261 whole entry, looked up): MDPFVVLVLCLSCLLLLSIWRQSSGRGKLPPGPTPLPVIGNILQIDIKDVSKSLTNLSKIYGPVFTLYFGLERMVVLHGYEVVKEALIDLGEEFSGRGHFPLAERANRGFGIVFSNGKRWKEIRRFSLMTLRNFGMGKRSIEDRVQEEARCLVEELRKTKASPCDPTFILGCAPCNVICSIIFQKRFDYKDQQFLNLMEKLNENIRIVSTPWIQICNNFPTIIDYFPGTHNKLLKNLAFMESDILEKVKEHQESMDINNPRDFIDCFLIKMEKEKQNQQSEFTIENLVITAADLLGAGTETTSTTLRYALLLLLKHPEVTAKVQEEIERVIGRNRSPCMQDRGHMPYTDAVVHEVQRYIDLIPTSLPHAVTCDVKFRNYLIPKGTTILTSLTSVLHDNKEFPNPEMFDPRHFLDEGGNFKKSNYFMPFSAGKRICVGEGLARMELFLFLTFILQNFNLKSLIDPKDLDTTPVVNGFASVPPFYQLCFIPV
# PLAP activator = activates human placental alkaline phosphatase; purified PLAP enzyme, luminescent substrate read-out; hits give high values; P05187; activation fold at 20 µM; 96,000 tested, 1.2% active; in the data active means activation fold above about 2
# CYP2C19 inhib = human CYP2C19 inhibition; CYP2C19 Supersomes, luciferin-H EGE luminescence, 30 min; inhibition, % at 5 µM; 96,000 tested, 21% active; AID 778;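 active means CYP2C19 inhibition above a set limit at 5 µM in the primary screen, cut at about 50% in these data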;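 further: plate controls were negative control wells for no effect and 2.5 mM tranylcypromine positive control for full effect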
# CYP2C9 inh = inhibitors of human CYP2C9 | P11712 | CYP2C9 Supersomes, luciferin-H conversion, luminescence | inhibition, % at 5 µM | 96,000 tested, 20% active | AID 777;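 active means blocking of liver enzyme CYP2C9 beyond about 50% at 5 µM, limit read from the data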
# CYP2C9 activ = activators of human CYP2C9; 96,000 tested, 1.4% active; recombinant CYP2C9, luciferin-H conversion, luminescence; hits give high values; factor 1 = untreated enzyme, 0 = blocked; P11712; activation factor at 5 µM;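 active means activation factor of 2 or more for CYP2C9 at a 5 µM dose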;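 further: 0 = sulfaphenazole-blocked wells and 1 = vehicle-only wells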
# * marks the source's active call; other numbers are inactive results; . = no result shown. Hits are enriched below; roughly 31% of the tested compounds scored in any of these assays.
SMILES,CYP2C19 activ,PLAP activator,CYP2C19 inhib,CYP2C9 inh,CYP2C9 activ
Cc1ccc(SC(C)C(=O)Nc2ccccc2C(=O)N2CCOCC2)cc1 (configuration not stated),0.7,1.3,29,14,0.9
Cc1cccc(OC2(c3ccccc3)OC(=O)c3ccccc32)c1C (configuration not stated),0.6,0.7,44,83*,0.2
Cc1noc(C)c1C(=O)Nc1sc(C)c(C)c1C#N,0.9,0.9,10,62*,0.4
COc1cccc(-c2nn(C)c3sc(C(=O)NCc4ccc(C)cc4)cc23)c1,0.7,1.8,26,54*,0.5
CCCn1nnnc1NC(=O)c1ccc(C)cc1Cl,0.6,0.9,38,26,0.7
O=C(N1CCN(c2cccc(Cl)c2)CC1)C1(S(=O)(=O)c2ccc(Cl)cc2)CC1,0.4,1.7,57*,22,0.8
CC(C)(C)c1ccc(S(=O)(=O)N2CC(=O)Nc3ccccc32)cc1,0.2,0.8,82*,10,0.9
NC(=O)c1ccsc1NC(=O)c1ccc(S(=O)(=O)N2CCCCC2)cc1,0.6,0.8,38,60*,0.4
COc1ccc2occ(C(=O)c3cccs3)c2c1,0.2,0.7,75*,53*,0.5
Cc1ccccc1OCC1Cc2c(nc(N)c(C#N)c2N)O1 (configuration not stated),0.6,1,42,-4,1
CC(=O)Nc1ccc(S(=O)(=O)Nc2cccc(N(C)S(C)(=O)=O)c2)cc1,1,1.1,-4,-11,1.1
Cc1nc2ncnn2c(C)c1Cc1ccccc1Cl,0.1,0.9,87*,4,1
CC(=O)c1cc2c(cc1NC(=O)Nc1cccc(Cl)c1)OCCO2,1,0.8,-4,4,1
CC1CCN(C(=O)CSc2nnc(CN3CCOCC3)n2-c2ccccc2)CC1,1.1,1.5,-11,-20,1.2
CC(C)n1nnnc1SCC(=O)N1CCOCC1,1,1,5,0,1
CC(C)c1ccc(NC(=O)C(c2ccc3c(c2)OCO3)N2CCN(C(=O)c3ccco3)CC2)cc1 (configuration not stated),1,1.8,-2,14,0.9
COc1ccc(S(=O)(=O)N(C)CC(=O)Nc2ccc3c(c2)OCO3)cc1,0.4,1,61*,54*,0.5
CCOCCCNC(=O)N[C@@H](C)C(=O)OC,1,0.9,-2,-1,1
CCOC(=O)CNC(=O)c1c(C)nn(-c2ccccc2)c1Cl,0.9,0.9,8,4,1
O=C1CC(N2CCN(C/C=C/c3ccccc3)CC2)C(=O)N1CCc1ccccc1 (configuration not stated),1,1.5,1,-1,1
CC1=C(C(=O)OCC2CCCO2)C(c2ccc(C)o2)C2=C(CC(c3ccc(N(C)C)cc3)CC2=O)N1 (configuration not stated),0.4,1.2,56*,54*,0.5
COc1cccc(-c2nnc(SCC(=O)OC(C)C)n2N)c1,0.7,0.9,29,8,0.9
COc1ccc(OC)c(NC(=O)c2nnn(Cc3ccccc3C)c2N)c1,0.8,1.2,16,-115,2.1*
CCOC(=O)Cn1c(=O)oc2cc(S(=O)(=O)Nc3cccc(C)c3)ccc21,0.5,1,50*,54*,0.5
COc1ccc(-c2cc(C(=O)NCc3cccnc3)no2)cc1,0.8,1,20,58*,0.4
SMILES,CYP2C19 activ,PLAP activator,CYP2C19 inhib,CYP2C9 inh,CYP2C9 activ
CCOC(=O)CSC1=C(C#N)C(c2ccc(Cl)cc2)C(C(=O)OC)C(=O)N1 (configuration not stated),0.6,1.1,40,41,0.6
Cc1cc2c(=O)n(NC(N)=O)c(C)nc2s1,1,0.9,2,9,0.9
O=C(O)CCCC(=O)Nc1cccc2cccnc12,1,0.9,5,9,0.9
CCOC(=O)c1c(C)[nH]c(C)c1C(=O)CSc1nnc(-c2cc(OC)c(OC)c(OC)c2)o1,0.8,1.2,15,26,0.7
O=C(CSc1nc2ccccc2o1)NCc1n[nH]c(=O)c2ccccc12,1.1,1,-13,-50,1.5
c1ccc(-n2cnc3cc(NCc4ccncc4)ccc32)cc1,0,1.3,99*,94*,0.1
COc1ccc(-n2ccnc2SCC(=O)Nc2ccccc2)cc1,0.4,1.1,60*,60*,0.4
COc1ccc(Nc2ncnc3c2cnn3Cc2ccccc2)cc1OC,0.2,1.1,84*,73*,0.3
COc1ccc(OC)c(C2C(C#N)=C(N)Oc3cc(C)[nH]c(=O)c32)c1 (configuration not stated),1.1,1.1,-8,-3,1
CC(=O)c1c(C)oc2ccc(NS(=O)(=O)c3ccc(O)c(C(=O)O)c3)cc12,0.5,0.9,52*,89*,0.1
COc1ccccc1C1CC(=O)Nc2cc3c(cc21)OCCO3 (configuration not stated),0.7,0.9,33,74*,0.3
COc1ccc(NC2(c3ccc(Cl)cc3)C(=O)c3ccccc3C2=O)cc1,.,1,.,.,.
O=C(NC(=Nc1ccccc1)N1CCOCC1)Nc1ccccc1,0.5,1,55*,56*,0.4
CC1CCN(CC(O)COC2CCC(C(C)(C)C)CC2)CC1 (configuration not stated),0.9,1.6,5,-8,1.1
CCOC(=O)C1CCCN(C(=O)C2CCN(S(=O)(=O)c3cnc[nH]3)CC2)C1 (configuration not stated),1,1,-2,87*,0.1
Cc1cc2c(cc1C)N(CC(=O)N1CCCC1)C(=O)CC(c1ccccc1)=N2,0.7,1.7,35,68*,0.3
COCCCn1c(SCC(=O)N2CCCC(C)C2)nnc1-c1ccco1 (configuration not stated),0.7,1.3,25,20,0.8
Cc1ccc(S(=O)(=O)N(CC(=O)Nc2cccc([N+](=O)[O-])c2)C2CCCCC2)cc1,0.8,1,19,92*,0.1
Nn1c(SCC(=O)Nc2ccc(F)cc2)nnc1-c1cccnc1,0.7,1.1,29,36,0.6
CCC(CC)C(=O)NC12CC3CC(CC(C3)C1)C2,0.9,0.8,13,14,0.9
Cc1ccc(CC2CC(=O)N(c3ccncc3)C2=O)cc1 (configuration not stated),0.1,1,94*,57*,0.4
COC(=O)CC1Oc2ccc(C)cc2NC1=O (configuration not stated),0.8,0.9,25,13,0.9
CCc1ccc(N2C(=O)c3sc4nnc(-c5ccccc5)c(=O)n4c3C2=O)cc1,0.9,1.5,14,64*,0.4
Cn1c(C(=O)OCC(=O)NCCc2ccccc2)cc2sccc21,0.7,0.7,32,69*,0.3

# Compound activity (PubChem BioAssay)
